For seven sequences, binding signal results are on record in paper PMC7862700, “An all-to-all approach to the identification of sequence-specific readers for epigenetic DNA modifications on cytosine”.

Holding throughout (assay): DAPPL (digital affinity profiling via proximity ligation, sequencing); 10 mM Tris-HCl pH 7.5, 50 mM NaCl, 1 mM DTT, 4% glycerol, room temperature, 30 min; GST-TFs on glutathione beads, 16-mer random dsDNA library, 0.1% formaldehyde crosslink after washing; high values mean tight binding
For assay [1], the target named is T1, FEV (Homo sapiens, UniProt Q99581 1-238).
T1 sequence: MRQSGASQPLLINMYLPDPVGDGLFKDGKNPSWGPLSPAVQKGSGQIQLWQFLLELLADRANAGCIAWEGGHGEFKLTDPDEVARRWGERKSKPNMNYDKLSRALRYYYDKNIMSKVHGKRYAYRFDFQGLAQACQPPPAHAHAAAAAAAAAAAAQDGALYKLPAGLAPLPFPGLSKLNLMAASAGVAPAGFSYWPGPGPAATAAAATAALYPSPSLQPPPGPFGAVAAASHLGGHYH
The settings on record: protein: recombinant; tags: N-terminal GST; dsDNA, one strand shown. The gist of the method:
(§1)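 In yeast, human transcription factors were expressed with a GST fusion, then pulled down on glutathione beads and given DNA barcodes. Pooled with a tag-only sample, they were exposed to 200 nmole of a 16-mer random double-stranded DNA library (Tris/NaCl/DTT/glycerol buffer, room temperature, 30 min), washed, crosslinked with 0.1% formaldehyde, proximity-ligated using BsaI/T4 ligase for 1 h at 37 °C, PCR-amplified and read on an Illumina NextSeq500. Each hexamer's frequency of reads for a factor, divided by the matching frequency for the tag-only sample, gives the binding signal.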

The target in assay [2] is ETV5 (Homo sapiens, UniProt P41161 1-510). The settings on record: protein: recombinant; tags: N-terminal GST; dsDNA, one strand shown. The essentials:
as §1

Assay [3] has as its target HSF1 (Homo sapiens, UniProt Q00613 1-529). The settings on record: protein: recombinant; tags: N-terminal GST; chain copies: 3; dsDNA, one strand shown. The gist of the method:
as §1

The target of assay [4] is T2, SPIC (Homo sapiens, UniProt Q8N5J4 1-248).
T2 sequence: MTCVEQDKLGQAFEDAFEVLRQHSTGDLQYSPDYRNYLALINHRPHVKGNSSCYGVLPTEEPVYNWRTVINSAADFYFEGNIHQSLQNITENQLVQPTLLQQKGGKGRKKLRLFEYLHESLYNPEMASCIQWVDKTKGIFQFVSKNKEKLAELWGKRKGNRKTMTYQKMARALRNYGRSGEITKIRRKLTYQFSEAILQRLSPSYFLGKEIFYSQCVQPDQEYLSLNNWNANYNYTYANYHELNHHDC
The settings on record: protein: recombinant; tags: N-terminal GST; dsDNA, one strand shown. The gist of the method:
as §1

The target in assay [5] is ELF4 (Homo sapiens, UniProt Q99607 1-663). The settings on record: protein: recombinant; tags: N-terminal GST; dsDNA, one strand shown. The essentials:
as §1

Assay [6] deals with T3, ELK4 (Homo sapiens, UniProt P28324-2 1-405).
T3 sequence: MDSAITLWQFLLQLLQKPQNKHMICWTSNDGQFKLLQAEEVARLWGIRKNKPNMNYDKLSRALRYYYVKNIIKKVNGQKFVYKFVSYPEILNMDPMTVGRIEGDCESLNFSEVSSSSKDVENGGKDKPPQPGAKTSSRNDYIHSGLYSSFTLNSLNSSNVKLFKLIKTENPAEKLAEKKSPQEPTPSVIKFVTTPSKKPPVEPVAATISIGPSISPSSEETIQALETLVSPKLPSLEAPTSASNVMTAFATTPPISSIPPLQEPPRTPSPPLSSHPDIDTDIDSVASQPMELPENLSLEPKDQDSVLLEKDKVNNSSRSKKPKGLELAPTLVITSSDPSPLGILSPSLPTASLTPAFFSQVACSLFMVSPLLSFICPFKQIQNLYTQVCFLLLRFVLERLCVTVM
The settings on record: protein: recombinant; tags: N-terminal GST; dsDNA, one strand shown. The essentials: as §1

Assay [7] has as its target T4, ETV2 (Homo sapiens, UniProt O00321 1-342).
T4 sequence: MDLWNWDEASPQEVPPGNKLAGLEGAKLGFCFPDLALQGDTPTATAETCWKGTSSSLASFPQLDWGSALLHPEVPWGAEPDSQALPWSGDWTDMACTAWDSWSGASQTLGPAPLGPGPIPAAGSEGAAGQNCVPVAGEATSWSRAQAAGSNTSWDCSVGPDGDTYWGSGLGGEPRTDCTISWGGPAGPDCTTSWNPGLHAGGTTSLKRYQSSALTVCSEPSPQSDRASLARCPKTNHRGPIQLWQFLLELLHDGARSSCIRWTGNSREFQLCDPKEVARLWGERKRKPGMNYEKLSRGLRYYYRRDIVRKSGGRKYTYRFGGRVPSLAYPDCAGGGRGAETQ
The settings on record: protein: recombinant; tags: N-terminal GST; dsDNA, one strand shown. The gist of the method: as §1

Assay [8] concerns the target T5, ELF3 (Homo sapiens, UniProt P78545 1-371).
T5 sequence: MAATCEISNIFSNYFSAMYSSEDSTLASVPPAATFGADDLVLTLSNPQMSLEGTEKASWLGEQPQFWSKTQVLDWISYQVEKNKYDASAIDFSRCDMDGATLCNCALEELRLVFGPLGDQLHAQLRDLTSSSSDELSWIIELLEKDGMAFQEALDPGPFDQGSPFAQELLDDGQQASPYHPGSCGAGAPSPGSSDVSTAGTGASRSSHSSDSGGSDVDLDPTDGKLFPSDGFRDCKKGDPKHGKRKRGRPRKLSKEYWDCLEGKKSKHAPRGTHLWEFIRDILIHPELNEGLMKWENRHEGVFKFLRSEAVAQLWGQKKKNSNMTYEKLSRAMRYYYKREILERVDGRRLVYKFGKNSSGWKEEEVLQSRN
The settings on record: protein: recombinant; tags: N-terminal GST; dsDNA, one strand shown. The essentials:
as §1

Assay [9] addresses CRX (Homo sapiens, UniProt O43186 1-299). The settings on record: protein: recombinant; tags: N-terminal GST; dsDNA, one strand shown. The gist of the method: as §1
Assay [10] deals with ETV1 (Homo sapiens, UniProt P50549 1-477). The settings on record: protein: recombinant; tags: N-terminal GST; dsDNA, one strand shown. The gist of the method: as §1
ETV1, sequence (P50549 whole entry): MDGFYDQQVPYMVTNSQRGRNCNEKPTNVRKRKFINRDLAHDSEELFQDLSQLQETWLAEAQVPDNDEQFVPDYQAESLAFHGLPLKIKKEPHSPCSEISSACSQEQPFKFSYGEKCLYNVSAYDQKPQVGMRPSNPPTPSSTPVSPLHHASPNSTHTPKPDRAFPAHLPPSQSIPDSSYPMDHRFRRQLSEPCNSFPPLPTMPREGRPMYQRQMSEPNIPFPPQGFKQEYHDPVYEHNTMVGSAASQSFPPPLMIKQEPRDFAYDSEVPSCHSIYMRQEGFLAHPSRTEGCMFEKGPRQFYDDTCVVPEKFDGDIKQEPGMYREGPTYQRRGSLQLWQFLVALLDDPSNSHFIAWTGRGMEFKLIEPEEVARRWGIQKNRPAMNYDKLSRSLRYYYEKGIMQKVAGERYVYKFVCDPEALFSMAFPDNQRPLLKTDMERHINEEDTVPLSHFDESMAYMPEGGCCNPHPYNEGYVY

ETV5, sequence (P41161 whole entry): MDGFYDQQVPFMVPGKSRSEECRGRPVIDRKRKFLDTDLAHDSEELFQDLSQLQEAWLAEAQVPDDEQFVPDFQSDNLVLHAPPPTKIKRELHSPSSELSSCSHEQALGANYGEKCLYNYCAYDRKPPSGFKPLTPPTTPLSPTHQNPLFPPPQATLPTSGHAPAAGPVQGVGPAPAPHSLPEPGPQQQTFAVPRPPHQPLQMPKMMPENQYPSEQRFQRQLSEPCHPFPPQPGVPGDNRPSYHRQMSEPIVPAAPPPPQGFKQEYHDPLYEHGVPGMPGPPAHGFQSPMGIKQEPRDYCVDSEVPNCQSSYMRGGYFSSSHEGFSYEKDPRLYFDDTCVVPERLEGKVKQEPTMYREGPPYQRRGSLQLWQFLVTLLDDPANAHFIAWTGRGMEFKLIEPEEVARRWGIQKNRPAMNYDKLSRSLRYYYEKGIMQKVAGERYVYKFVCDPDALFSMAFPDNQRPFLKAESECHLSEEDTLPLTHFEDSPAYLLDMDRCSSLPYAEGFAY
ELF4, sequence (Q99607 whole entry): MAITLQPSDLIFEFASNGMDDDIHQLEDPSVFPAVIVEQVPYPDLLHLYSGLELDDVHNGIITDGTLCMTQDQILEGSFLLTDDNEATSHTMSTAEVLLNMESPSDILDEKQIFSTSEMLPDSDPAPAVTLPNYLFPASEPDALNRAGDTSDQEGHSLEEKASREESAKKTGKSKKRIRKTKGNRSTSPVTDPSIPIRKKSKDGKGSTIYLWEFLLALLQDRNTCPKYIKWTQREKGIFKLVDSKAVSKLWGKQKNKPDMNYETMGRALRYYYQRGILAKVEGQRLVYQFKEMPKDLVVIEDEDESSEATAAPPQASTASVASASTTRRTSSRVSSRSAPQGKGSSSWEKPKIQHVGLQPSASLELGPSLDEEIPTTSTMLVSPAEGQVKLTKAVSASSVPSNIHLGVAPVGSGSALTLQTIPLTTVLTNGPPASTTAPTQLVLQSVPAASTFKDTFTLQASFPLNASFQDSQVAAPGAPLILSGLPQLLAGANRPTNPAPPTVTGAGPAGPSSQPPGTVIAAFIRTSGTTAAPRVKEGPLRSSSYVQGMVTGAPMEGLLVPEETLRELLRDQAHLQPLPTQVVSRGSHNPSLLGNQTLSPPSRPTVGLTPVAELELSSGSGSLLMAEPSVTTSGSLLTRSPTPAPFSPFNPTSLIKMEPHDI
CRX, sequence (O43186 whole entry): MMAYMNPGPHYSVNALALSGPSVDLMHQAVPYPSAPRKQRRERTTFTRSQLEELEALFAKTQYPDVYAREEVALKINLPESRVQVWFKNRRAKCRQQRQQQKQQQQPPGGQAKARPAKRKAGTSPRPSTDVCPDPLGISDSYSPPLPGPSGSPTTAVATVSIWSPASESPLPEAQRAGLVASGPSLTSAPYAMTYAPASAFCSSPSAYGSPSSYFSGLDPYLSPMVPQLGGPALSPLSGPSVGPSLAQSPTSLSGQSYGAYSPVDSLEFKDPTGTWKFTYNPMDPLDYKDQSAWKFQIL
HSF1, sequence (Q00613 whole entry): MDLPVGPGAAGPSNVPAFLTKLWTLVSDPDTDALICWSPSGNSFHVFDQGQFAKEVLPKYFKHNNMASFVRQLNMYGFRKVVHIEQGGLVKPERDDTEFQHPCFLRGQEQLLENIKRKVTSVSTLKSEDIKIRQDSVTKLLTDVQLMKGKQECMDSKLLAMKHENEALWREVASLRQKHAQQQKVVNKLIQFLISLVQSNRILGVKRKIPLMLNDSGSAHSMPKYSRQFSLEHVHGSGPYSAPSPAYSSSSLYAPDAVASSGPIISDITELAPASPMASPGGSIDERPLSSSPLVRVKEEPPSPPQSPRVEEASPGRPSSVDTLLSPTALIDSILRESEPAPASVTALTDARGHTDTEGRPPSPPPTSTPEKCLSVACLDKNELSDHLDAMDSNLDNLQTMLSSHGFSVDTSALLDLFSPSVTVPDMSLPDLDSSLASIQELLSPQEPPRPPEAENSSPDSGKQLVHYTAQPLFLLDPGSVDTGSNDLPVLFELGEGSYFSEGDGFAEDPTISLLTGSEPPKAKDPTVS

For TCTGTG, the binding signal in assay [1] was 1.07 fold enrichment (6-mer frequency, TF over GST control); in [2] it was 1.08 fold enrichment (6-mer frequency, TF over GST control); in assay [3], 1.05 fold enrichment (6-mer frequency, TF over GST control); in [4] it was 1.34 fold enrichment (6-mer frequency, TF over GST control); in assay [5], 1.2 fold enrichment (6-mer frequency, TF over GST control); in [6] it was 1.21 fold enrichment (6-mer frequency, TF over GST control). In addition, the binding signal is 1.1 fold enrichment (6-mer frequency, TF over GST control) in assay [7]; 1.07 fold enrichment (6-mer frequency, TF over GST control) in [8]; 1.09 fold enrichment (6-mer frequency, TF over GST control) in [9]; 1.16 fold enrichment (6-mer frequency, TF over GST control) in assay [10].
With TGGCAA, the binding signal in assay [1] was 1.17 fold enrichment (6-mer frequency, TF over GST control); in assay [2], 1.18 fold enrichment (6-mer frequency, TF over GST control); in assay [3], 1.18 fold enrichment (6-mer frequency, TF over GST control); in [4], 1.13 fold enrichment (6-mer frequency, TF over GST control); in assay [5], 1.21 fold enrichment (6-mer frequency, TF over GST control); in assay [6], 1.19 fold enrichment (6-mer frequency, TF over GST control). In addition, the binding signal in assay [7] was 1.11 fold enrichment (6-mer frequency, TF over GST control); in assay [8], 1.03 fold enrichment (6-mer frequency, TF over GST control); in assay [9], 1.07 fold enrichment (6-mer frequency, TF over GST control); in [10], 1.16 fold enrichment (6-mer frequency, TF over GST control).
Consider GACTTT, for which the binding signal was 1.14 fold enrichment (6-mer frequency, TF over GST control) in assay [1]; 1.22 fold enrichment (6-mer frequency, TF over GST control) in assay [2]; 1.4 fold enrichment (6-mer frequency, TF over GST control) in assay [3]; 1.21 fold enrichment (6-mer frequency, TF over GST control) in assay [4]; 1.22 fold enrichment (6-mer frequency, TF over GST control) in assay [5]; 1.17 fold enrichment (6-mer frequency, TF over GST control) in assay [6]. Further, the binding signal in [7] is 1.1 fold enrichment (6-mer frequency, TF over GST control); in assay [8], 1.1 fold enrichment (6-mer frequency, TF over GST control); in assay [9], 1.37 fold enrichment (6-mer frequency, TF over GST control); in assay [10], 1.24 fold enrichment (6-mer frequency, TF over GST control).
On to TTTGTC, for which the binding signal in [1] was 1.19 fold enrichment (6-mer frequency, TF over GST control); in assay [2] it was 1.15 fold enrichment (6-mer frequency, TF over GST control); in assay [3] it was 1.11 fold enrichment (6-mer frequency, TF over GST control); in [4] it was 1.16 fold enrichment (6-mer frequency, TF over GST control); in assay [5], 1.18 fold enrichment (6-mer frequency, TF over GST control); in assay [6], 1.23 fold enrichment (6-mer frequency, TF over GST control). Besides, the binding signal in [7] was 1.16 fold enrichment (6-mer frequency, TF over GST control); in assay [8] it was 1.27 fold enrichment (6-mer frequency, TF over GST control); in assay [9], 1.29 fold enrichment (6-mer frequency, TF over GST control); in assay [10], 1.14 fold enrichment (6-mer frequency, TF over GST control).
As to ATTGGG, the binding signal in assay [1] was 1.13 fold enrichment (6-mer frequency, TF over GST control); in assay [2], 1.26 fold enrichment (6-mer frequency, TF over GST control); in [3] it was 1.06 fold enrichment (6-mer frequency, TF over GST control); in assay [4] it was 1.26 fold enrichment (6-mer frequency, TF over GST control); in assay [5], 1.19 fold enrichment (6-mer frequency, TF over GST control); in assay [6], 1.18 fold enrichment (6-mer frequency, TF over GST control). Further, the binding signal in assay [7] is 1.13 fold enrichment (6-mer frequency, TF over GST control); in assay [8], 1.22 fold enrichment (6-mer frequency, TF over GST control); in [9], 1.22 fold enrichment (6-mer frequency, TF over GST control); in assay [10] it was 1.2 fold enrichment (6-mer frequency, TF over GST control).
As to TTTGTG, the binding signal in assay [1] was 1.23 fold enrichment (6-mer frequency, TF over GST control); in assay [2], 1.17 fold enrichment (6-mer frequency, TF over GST control); in [3] it was 1.12 fold enrichment (6-mer frequency, TF over GST control); in [4] it was 1.15 fold enrichment (6-mer frequency, TF over GST control); in assay [5] it was 1.19 fold enrichment (6-mer frequency, TF over GST control); in assay [6] it was 1.38 fold enrichment (6-mer frequency, TF over GST control). In addition, the binding signal in [7] is 1.25 fold enrichment (6-mer frequency, TF over GST control); in [8], 1.27 fold enrichment (6-mer frequency, TF over GST control); in assay [9] it was 1.29 fold enrichment (6-mer frequency, TF over GST control); in assay [10], 1.1 fold enrichment (6-mer frequency, TF over GST control).
For ATGATC, the binding signal is 1.14 fold enrichment (6-mer frequency, TF over GST control) in [1]; 1.24 fold enrichment (6-mer frequency, TF over GST control) in [2]; 1.59 fold enrichment (6-mer frequency, TF over GST control) in [3]; 1.38 fold enrichment (6-mer frequency, TF over GST control) in assay [4]; 1.21 fold enrichment (6-mer frequency, TF over GST control) in [5]; 1.16 fold enrichment (6-mer frequency, TF over GST control) in assay [6]. Moreover, the binding signal in assay [7] was 1.15 fold enrichment (6-mer frequency, TF over GST control); in assay [8] it was 1.19 fold enrichment (6-mer frequency, TF over GST control); in [9], 1.74 fold enrichment (6-mer frequency, TF over GST control); in [10], 1.1 fold enrichment (6-mer frequency, TF over GST control).
